Measured values as given in PubChem BioAssay AID504500 (NMMLSC, 2011).
Entries with a potency or affinity are not part of this list. Activity calls are given as the source filed them.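 How the source made its calls: active means compounds whose curve fit is tight, with span above 25% and half-effect concentration below 10 µM; inactive means the rest.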

These compounds were tested against Beta-adrenergic receptor kinase 1 (Homo sapiens) (UniProt P25098) (assay: aptamer displacement from bead-bound GRK2 – biochemical, cherry pick 1, bead flow cytometry, dose response (AID 504500)). Settings: bead-bound biotinylated GRK2, FAM-aptamer displacement; series mostly up to 33 µM; inhibition of aptamer binding: at the top concentration.
Sequence of Beta-adrenergic receptor kinase 1 (Homo sapiens) (P25098 whole entry, looked up): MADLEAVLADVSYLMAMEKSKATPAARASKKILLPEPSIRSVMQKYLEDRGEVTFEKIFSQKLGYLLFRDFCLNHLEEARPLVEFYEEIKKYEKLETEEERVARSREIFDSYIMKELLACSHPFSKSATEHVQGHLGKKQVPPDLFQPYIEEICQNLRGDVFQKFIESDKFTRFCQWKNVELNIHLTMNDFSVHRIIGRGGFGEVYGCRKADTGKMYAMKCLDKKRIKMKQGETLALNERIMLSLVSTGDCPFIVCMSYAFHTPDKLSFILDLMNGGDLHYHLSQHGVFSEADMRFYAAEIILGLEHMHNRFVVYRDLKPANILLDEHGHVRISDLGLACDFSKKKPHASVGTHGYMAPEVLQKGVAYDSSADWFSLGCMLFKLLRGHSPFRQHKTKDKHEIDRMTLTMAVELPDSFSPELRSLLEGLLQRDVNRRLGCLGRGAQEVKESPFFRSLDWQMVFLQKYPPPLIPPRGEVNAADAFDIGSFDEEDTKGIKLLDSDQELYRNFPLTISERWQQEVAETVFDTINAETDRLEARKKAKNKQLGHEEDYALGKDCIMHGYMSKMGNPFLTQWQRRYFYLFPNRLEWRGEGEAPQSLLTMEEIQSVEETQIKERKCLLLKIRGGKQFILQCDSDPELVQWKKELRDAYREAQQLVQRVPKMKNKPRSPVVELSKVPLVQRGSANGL

| Structure (SMILES) | inhibition of aptamer binding |
| --- | --- |
| Cc1nc2c(=O)n(C)c(=O)nc-2n(C)n1 | 2.89% (inactive) |
| CC[n+]1c(/C=C/N(C)c2ccccc2)sc2ccc(Cl)cc21 | 69.3% (inactive) |
| O=C1NC(=O)N(c2ccc3c(c2)OCO3)C(=O)/C1=C\c1ccc(-c2ccccc2C(=O)O)o1 | -4.21% (inactive) |
| Cn1ncnc2c(=O)n(C)c(=O)nc1-2 | 6.02% (inactive) |
